Bioassay records: PubChem, National Center for Advancing Translational Sciences (NCATS)
SARS PLP yeast – qHTS of Yeast-based Assay for SARS-CoV PLP; S. cerevisiae expressing SARS-CoV PLpro, growth rescue; Potency, µM (top dose mostly 32.9 µM), without a hit: at the top dose activity, positive = growth rescue, usual class: activators; 0.19% of 330,000 active; AID 485353, 2010; calls by dose curve; also: potency is read from the fitted curve at half-maximal effect; 0% is about no effect; nearly all actives have a fitted effect of over 55% in size
AmpC no deterg – qHTS Inhibitors of AmpC Beta-Lactamase (assay without detergent); AID 485341, 2010; Potency, µM (titrated, usually from 57.1 µM), without a hit: top-dose activity change, negative = inhibition, usual class: inhibitors; 0.52% of 330,000 active; P00811; AmpC nitrocefin hydrolysis, absorbance 480 nm, 0.0001% Triton;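 also: potency is read from the fitted curve at half-maximal effect; plate controls were no compound for no effect and no enzyme for full effect; nearly all actives have a fitted effect of over 20% in size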
Target sequence (P00811 whole entry, looked up): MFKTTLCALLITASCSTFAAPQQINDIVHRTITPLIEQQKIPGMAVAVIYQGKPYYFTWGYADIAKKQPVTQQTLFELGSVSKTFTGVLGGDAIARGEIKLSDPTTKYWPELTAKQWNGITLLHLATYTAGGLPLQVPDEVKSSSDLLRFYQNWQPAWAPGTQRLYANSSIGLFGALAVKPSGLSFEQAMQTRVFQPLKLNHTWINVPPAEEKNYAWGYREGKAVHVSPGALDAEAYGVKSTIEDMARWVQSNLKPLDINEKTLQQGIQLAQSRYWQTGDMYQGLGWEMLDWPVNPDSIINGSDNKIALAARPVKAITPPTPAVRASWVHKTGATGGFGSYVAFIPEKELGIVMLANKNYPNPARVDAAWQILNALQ
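AmpC (5.3 nM in the dispensed reagent) in 20 mM phosphate pH 7.0 with 0.01% (detergent screen) or 0.0001% Triton X-100 was preincubated with compounds for 15 min at room temperature. Nitrocefin was then added from an 800 uM solution, and hydrolysis was followed at 480 nm.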
AMA1 RON2 block – qHTS for Inhibitors of AMA1-RON; Towards Development of Antimalarial Drug Lead: Primary Screen | AlphaScreen AMA1-biotinylated RON2 peptide binding | Potency, µM (doses to about 58.2 µM), for inactives: at the top dose activity change, negative = inhibition, usual class: inhibitors | 0.2% of 360,000 active;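 also: potency is read from the fitted curve at half-maximal effect; 0% = vehicle wells and -100% = peptide control; nearly all actives have a fitted effect of over 45% in size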
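AMA1 (3D7) with his tag at 25 nM final met compounds first, then biotinylated RON2 peptide at 25 nM; detection used donor plus acceptor beads, 10 µg/mL apiece, read by AlphaScreen after 30 min at room temperature.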
AmpC inh detg – qHTS Inhibitors of AmpC Beta-Lactamase (assay with detergent) | AID 485294, 2010 | 0.041% of 370,000 active | Potency, µM (top dose mostly 114 µM), for the others: at the top dose activity change, negative = inhibition, actives largely listed as inhibitors | P00811 | AmpC hydrolysis of nitrocefin, absorbance 480 nm, 0.01% Triton;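 also: potency is read from the fitted curve at half-maximal effect; 0% = no-compound wells and -100% = no-enzyme wells; nearly all actives have a fitted effect of over 25% in size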
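AmpC (5.3 nM in the dispensed reagent) in 20 mM phosphate pH 7.0 with 0.01% (detergent screen) or 0.0001% Triton X-100 was preincubated with compounds for 15 min at room temperature. Nitrocefin was then added from an 800 uM solution, and hydrolysis was followed at 480 nm.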
CHX counter – Cycloheximide Counterscreen for Small Molecule Inhibitors of Shiga Toxin. cell reporter, cycloheximide protein synthesis inhibition counterscreen. max response, %. 12% of 300,000 active; in the data active = max response mostly above about 13%, no sharp cut-off; inactive = mostly below about 14%; also: read at 38.3 µM for the half of the compounds with a filed dose; 0% is about no effect
Shiga inhibitor – A qHTS for Small Molecule Inhibitors of Shiga Toxin; Vero cells, Shiga toxin protein synthesis inhibition reporter; inhibition, % at 38.7 µM; 9.2% of 290,000 active; in the data active = inhibition mostly above about 28%, no sharp cut-off; inactive = mostly below about 43%; also: 0% is about no effect
Starred values were filed as active, the others as inactive; ? = inconclusive; nt = no result given; [ ] = remark or other dose. The full list was thinned out, with hits kept by preference. Unless noted, calls follow the shape of the dose curve; as a rule, active = well fitted curve in the direction sought with a large enough effect; inconclusive = small, poorly fitted or top-dose-only effect, or another doubt; inactive = no such curve, though single readings can be large; an effect the other way counts as inactive or inconclusive.

SMILES	SARS PLP yeast	AmpC no deterg	AMA1 RON2 block	AmpC inh detg	CHX counter	Shiga inhibitor
O=C(CNC(=O)c1ccccc1Cl)c1ccccc1	-3%	-6%	8%	1%	50*	65*
Cc1ccc(CSc2nnc3c(n2)OC2(Nc4ccccc4-3)C(=O)Nc3ccc(F)cc32)cc1 (centres undefined)	-20%	?	-17%	-13%	4	-9
Cc1cc(C(=O)NNc2ccc(F)cc2F)no1	-2%	-11%	-25%	-5%	-1	-19
CCC(NC(=O)Nc1cc(Cl)ccc1OC)c1c(-n2cccc2)sc2c1CCN(C)C2 (centres undefined)	nt	nt	nt	4%	nt	nt
c1ccc2c(c1)ncn2CCN1CCCCC1	0%	-29%	-9%	3%	-1	-1
Cc1ccc(C)c(OCC(=O)N/N=C\c2cccn2C)c1	-1%	-6%	-3%	1%	17	39
COc1ccc(NS(=O)(=O)c2cccc(C(=O)NCC(c3ccccc3)N(C)C)c2)cc1 (centres undefined)	15%	-17%	63%	-19%	nt	nt
Cc1nc(CSc2ccc(Cl)cc2)cs1	0%	-11%	12%	-4%	36*	111*
CC(=O)c1ccc(S(=O)(=O)N2CCN(C(C)=O)CC2)cc1	2%	-5%	1%	4%	-1	-9
Cc1ccc(Nc2nc(CSc3nnc(-c4ccccc4)n3C)cs2)cc1	-25%	-11%	9%	0%	32*	52*
Cc1ccnc2c1ccc1ccccc12	4%	-18%	25%	-2%	16*	21
Cc1cc(C(=O)Nc2ccc(OCc3ccccc3)cc2)c(C)o1	-2%	-48%	-8%	0%	24*	81*
COc1ccccc1C(=O)Nc1cccc(NC(C)=O)c1	27%	-18%	16%	-11%	7	22
CCOC(=O)c1c(C)[nH]c(C(=O)OC/C(O)=C(\C#N)c2nc3ccccc3[nH]2)c1C	2%	-9%	133%	?	-1	4
Cc1c(-c2nc(N)nc(Nc3ccc(F)cc3)n2)oc2ccccc12	-13%	-6%	2%	-4%	22*	84*
O=C(Nc1ccccc1C(F)(F)F)C1CCN(S(=O)(=O)c2ccccc2)CC1	nt	nt	nt	-3%	nt	nt
Cc1ccc(NC(=O)Cc2ncon2)cc1Cl	-1%	-7%	-1%	3%	20	32
CCCCOc1ccc(CN(CCO)CCO)cc1[N+](=O)[O-]	6%	-8%	0%	3%	50*	125*
CCCCn1c(SCC(=O)Nc2cccc(OC)c2)nc2ccc(N3CCOCC3)cc2c1=O	-4%	93%	59%	?	8	-40
N#Cc1ccc(NC(=O)CCc2nc3ccccc3s2)cc1	-5%	-20%	6%	-9%	8	10
CC(C)n1c(/N=C/c2c[nH]c3ccccc23)nc2ccccc21	-3%	3%	-9%	-8%	20*	45
CCOC(=O)C1CCCN(c2c(NCCc3ccc(C)cc3)c(=O)c2=O)C1 (centres undefined)	0%	-8%	-1%	-2%	1	-2
Cc1c(C(=O)N2CCCCC2)c(S(=O)(=O)NCc2ccccc2Cl)c(C)n1C	-8%	29%	4%	-3%	-3	-2
O=C(NC(=S)Nc1cc(-c2nc3ccccc3[nH]2)ccc1Cl)c1ccc2c(c1)OCO2	-46%	-9%	35%	-8%	70*	78*
Cc1c(C)c2ccc(OCC(=O)N3CCOCC3)c(C)c2oc1=O	-2%	-6%	1%	4%	20*	25
Cc1ccc(-c2noc(C3CCN(S(C)(=O)=O)CC3)n2)o1	5%	-1%	-3%	-16%	20*	80*
COc1ccc(Nc2nc(N)nc(CSCCO)n2)cc1	4%	0%	16%	?	13	67
O=C1OC(c2ccc(Br)cc2)=N/C1=C\N1CCCCC1	-3%	-12%	-8%	-7%	23*	66*
Cc1ccccc1OCC(O)Cn1c(N2CCN(c3ccccc3)CC2)nc2c1c(=O)[nH]c(=O)n2C (centres undefined)	-4%	-12%	17%	?	0	-7
COc1cccc(C(=O)N2CCn3c2nc2ccccc23)c1	1%	1%	-3%	-7%	24*	34
